# Among all 310,000 compounds or so, about 2,200 (0.71%) showed an effect of 50% or more. Effects have a minus sign here. The sample holds strong results, similar compounds and a random draw of the others, so the mix is not that of the screen.
# Target: human ether-à-go-go-related gene (hERG) potassium channel (human, UniProt Q12809)
# Test: primary screen, population patch clamp on CHO cells stably expressing hERG; higher = less effect of the substance
# Sequence of human ether-à-go-go-related gene (hERG) potassium channel (Q12809 whole entry, looked up): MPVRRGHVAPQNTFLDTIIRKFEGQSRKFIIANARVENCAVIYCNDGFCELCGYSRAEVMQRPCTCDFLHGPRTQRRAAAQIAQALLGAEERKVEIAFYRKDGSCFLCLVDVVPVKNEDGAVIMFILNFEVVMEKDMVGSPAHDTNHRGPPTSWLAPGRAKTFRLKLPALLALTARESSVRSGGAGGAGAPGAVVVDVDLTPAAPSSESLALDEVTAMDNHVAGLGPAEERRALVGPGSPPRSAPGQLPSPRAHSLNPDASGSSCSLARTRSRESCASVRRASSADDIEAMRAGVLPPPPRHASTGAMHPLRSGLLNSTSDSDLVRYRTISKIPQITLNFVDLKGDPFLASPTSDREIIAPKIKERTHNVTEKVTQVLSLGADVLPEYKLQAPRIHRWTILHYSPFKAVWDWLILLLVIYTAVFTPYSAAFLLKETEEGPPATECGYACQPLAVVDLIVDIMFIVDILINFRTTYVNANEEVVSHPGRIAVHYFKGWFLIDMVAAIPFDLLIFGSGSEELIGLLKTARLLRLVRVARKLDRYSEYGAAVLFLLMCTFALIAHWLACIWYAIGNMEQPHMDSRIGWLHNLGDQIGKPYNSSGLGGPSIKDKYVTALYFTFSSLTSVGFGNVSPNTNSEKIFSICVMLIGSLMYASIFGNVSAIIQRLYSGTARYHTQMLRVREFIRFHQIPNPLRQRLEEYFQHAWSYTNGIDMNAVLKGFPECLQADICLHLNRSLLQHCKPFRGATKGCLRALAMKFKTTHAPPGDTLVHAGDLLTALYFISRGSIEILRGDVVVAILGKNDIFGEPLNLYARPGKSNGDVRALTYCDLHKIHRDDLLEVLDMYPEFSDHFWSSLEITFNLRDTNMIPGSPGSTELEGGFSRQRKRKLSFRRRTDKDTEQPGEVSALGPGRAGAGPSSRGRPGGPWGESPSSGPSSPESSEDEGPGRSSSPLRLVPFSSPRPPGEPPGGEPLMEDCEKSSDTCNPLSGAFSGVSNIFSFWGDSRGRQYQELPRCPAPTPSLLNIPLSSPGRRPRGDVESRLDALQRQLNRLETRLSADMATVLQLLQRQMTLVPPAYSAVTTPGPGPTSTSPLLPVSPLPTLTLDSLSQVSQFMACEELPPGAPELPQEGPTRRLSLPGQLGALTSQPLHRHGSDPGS
row,SMILES,"hERG current change (%, negative = inhibition) at 1uM [%]"
1,N=c1c(C(=O)NCc2ccc(F)cc2)cc2c(=O)n3ccccc3nc2n1Cc1cccnc1,-80.3
2,CC(C)[C@@H]1NC(=O)c2cc([N+](=O)[O-])cc(I)c2NCCC[C@@H](C(N)=O)NC(=O)[C@H](CO)NC1=O,8.46
3,Cc1cc(Cl)ccc1OCCCC(=O)N1CCOCC1,-7.13
4,O=C(NCC1CCCN(Cc2ccc3nonc3c2)C1)c1ccc(F)cc1 (stereo not drawn),-13.9
5,COc1ccccc1/C=C/CN1CCC(Oc2ccc(C(=O)N3CCCC3)cc2)CC1,10.1
6,COc1ccc(CN2CCN(CC(=O)Nc3ccccc3C(=O)NC3CC3)CC2)cc1F,-99.6
7,Cc1csc(NC(=O)CSc2nnc(CCNC(=O)c3ccc(Cl)c(Cl)c3)n2C)n1,2.76
8,CCN(CC)S(=O)(=O)c1ccc(N/N=C/c2cc(OC)c(OC)cc2OC)nc1,17.4
9,Cc1ccc(Oc2nc(C(F)(F)F)nc3ccccc23)cc1,6.66
10,Fc1cccc(Cc2noc(CN3CCC(c4ccncc4)CC3)n2)c1,-1.98
11,COc1ccc(N(C(=O)c2ccccc2OC)C2C=CS(=O)(=O)C2)c(OC)c1 (stereo not drawn),14.4
12,COc1ccc(CNCC(O)(c2ccccc2)c2ccc(F)cc2)cc1 (stereo not drawn),-45.9
13,O=[N+]([O-])c1ccccc1S(=O)(=O)N(CC(O)CN1CCCCC1)c1ccccc1 (stereo not drawn),2.79
14,CCCn1c(=N)n(CC(O)c2ccc(C)cc2)c2ccccc21.Cl (stereo not drawn),-14.9
15,Cc1cccc(OCC(O)CN2CCN(CCN3C(=O)c4cccc5cccc(c45)C3=O)CC2)c1C (stereo not drawn),15.1
16,CCn1c2ccc(C)cc2c2nnc(SCCN3CCOCC3)nc21,4.8
17,CC(=O)N1CCC(C(=O)Nc2ccccc2)(N(Cc2ccccc2)C(=O)c2cccnc2)CC1,17.6
18,CCOc1cc(C(=O)Nc2cccc3ncccc23)cc(OCC)c1OCC,-2.81
19,Cn1c(C(=O)c2ccccc2[N+](=O)[O-])nc2ccccc21,-9.27
20,CC1CCC(C(C)C)C(OC(=O)Cn2c(-c3ccc(F)cc3)[n+](C)c3ccccc32)C1.[Cl-] (stereo not drawn),-53.9
21,O=C(c1ccc(F)cc1)C1CCN(Cc2cn[nH]c2-c2ccccc2)CC1,-84.2
22,Cc1cc(=O)n2nc(N3CCC(C(=O)NCc4cccnc4)CC3)sc2n1,6.87

row,SMILES,"hERG current change (%, negative = inhibition) at 1uM [%]"
1,O=C(NC1CCCN(C2Cc3ccccc3C2)C1)c1ccc(F)cc1Cl (stereo not drawn),-72.9
2,CN1CCN(CC#CC(C)(O)C2CC3C=CC2C3)CC1.Cl (stereo not drawn),10.8
3,CCn1cc(C(=O)NCCCN2CC(C)CC(C)C2)c(=O)c2cc(S(=O)(=O)N(C)C3CCCCC3)ccc21 (stereo not drawn),-91.4
4,C=CCOc1ccccc1CN1CCC(Oc2ccc(C(=O)N3CCCC3)cc2)CC1,-19.5
5,Cl.OC(COCc1ccc(Cl)cc1)CN1CCCCC1 (stereo not drawn),0.152
6,CCCOC(=O)C[N+](C)(C)CCOC1CC2CCC1(C)C2(C)C.[Br-] (stereo not drawn),11.2
7,O=C(/C=C/c1cccc(F)c1)N1CCN(c2ncccn2)CC1,12.4
8,CCOCc1c(C(=O)NC2CCCCCC2)oc2ccccc12,-1.11
9,CCc1nn(CC(=O)NCCCN(C)C2CCCCC2)c(=O)c2cc3occc3n12,2.42
10,Cc1ccc(OC(=O)c2ccccc2C(=O)OCC(F)(F)C(F)F)cc1,14
11,O=C(CSc1nc2ccccc2c(=O)n1Cc1ccco1)N1CCCC1,-81.3
12,CCCCCc1cc(=O)oc2c(C(CCN3CCCCC3)c3cc(OC)c(OC)c(OC)c3)c(OC)cc(OC)c12 (stereo not drawn),-10.6
13,COc1ccc(OCC(O)CN2CCNCC2)cc1.Cl (stereo not drawn),14.6
14,COc1cc(S(=O)(=O)N2CCOCC2)ccc1NC(=O)c1cc2c(s1)CCC2,3.78
15,C=CCOn1c(C)c(C(C)=O)c2c3nonc3ccc21,13.1
16,O=C(NCCC1CCCCN1S(=O)(=O)c1ccc(F)cc1)C(=O)Nc1ccccc1 (stereo not drawn),7.03
17,CC(C)Sc1nc2c(c(=O)[nH]c(=O)n2C)n1Cc1ccc(Cl)cc1,4.3
18,CCOC(=O)Cc1nnc(NC(=O)c2ccco2)s1,5.45
19,CN(C)CCN(C(=O)C1=COCCO1)c1nc2ccc(F)cc2s1.Cl,-57.7
20,CNC(=O)C1CCN(S(=O)(=O)c2c(C)noc2/C=C/c2ccc(C)cc2)CC1,10.2
21,COc1ccc(Sc2ccc(NC(=O)c3ccccc3Cl)cc2C#N)cc1,8.52
22,O=C(Nc1ccc2c(c1)OCO2)C1CCN(C(=O)c2ccc([N+](=O)[O-])cc2)CC1,-74.6

row,SMILES,"hERG current change (%, negative = inhibition) at 1uM [%]"
1,CCOc1cc([N+](=O)[O-])cc(/C=C2/NC(=O)N(Cc3ccccc3F)C2=O)c1O,4.45
2,CCOc1ccc2nc(N3CCCC(C(=O)NCCCN4CCCCC4)C3)sc2c1 (stereo not drawn),-11.7
3,COc1cccc(S(=O)(=O)Nc2noc3ccccc23)c1,14
4,OCc1ncccc1O,8.62
5,CCOc1ccc(C(O)Cn2c(=N)n(CCN3CCCCC3)c3ccccc32)cc1.Cl (stereo not drawn),-56
6,COc1ccc(NC(=O)CSc2nc3ccccc3c(=O)n2CCCN2CCC(C)CC2)c(OC)c1,-72.1
7,Cn1c(-[n+]2c(-c3ccccc3)cc(-c3ccccc3)cc2-c2ccccc2)nc2c([N+](=O)[O-])cccc21.[I-],-6.1
8,Cc1ccc(NC(=O)/C=C/c2ccc([N+](=O)[O-])s2)cc1,13.2
9,C/C(Cn1nc([N+](=O)[O-])cc1C)=N\NC(=O)COc1c(Cl)cc(Cl)cc1Cl,-23.8
10,O=C1c2ccsc2SCCN1Cc1cccc(Cl)c1,8.86
11,COc1ccc(-c2c[n+]3c4n2CCCCC4=C(c2ccc(Br)cc2)C3)cc1.[Br-],-79.6
12,COc1ccc(COC(=O)c2ccc(C)c(S(=O)(=O)N3CCOCC3)c2)cc1F,16
13,CCOC(=O)C(OC(=O)c1sc(=S)n(C)c1C)C(C)=O (stereo not drawn),18
14,COc1ccc(OCC(=O)N2CCC(n3nccc3NC(=O)C3CC3)CC2)cc1,-1.98
15,CC(C)NC(=O)C1CCN(C2CCN(C(=O)c3cc4c(s3)CCCCC4)CC2)CC1,6.33
16,CCOc1cc(C(=O)NCCc2ccc(S(N)(=O)=O)cc2)cc(OCC)c1OCC,3.65
17,CCN1CCN(c2c(C(=O)c3ccc(OC)cc3)cnc3ccccc23)CC1,-67.9
18,COc1cc2c(c(OC)c1OC)-c1c(cc(OC)c(OC)c1OC)C[C@](C)(O)[C@@H](C)C2,-58.4
19,c1cncc(COC2CCCN(Cc3nc(-c4cccs4)no3)C2)c1 (stereo not drawn),15.7
20,CCOc1ccccc1CN1CCC(n2nccc2NC(=O)CCCc2ccccc2)CC1,-29.2
21,CN(c1cccc(NC(=O)CN(c2cccc(F)c2)S(C)(=O)=O)c1)S(C)(=O)=O,11.3
22,CSc1ccc(-c2nc3cnccn3c2Nc2ccc3c(c2)OCO3)cc1,9.9

row,SMILES,"hERG current change (%, negative = inhibition) at 1uM [%]"
1,O=C(Oc1ccc(N(C(=O)c2ccncc2)S(=O)(=O)c2cccs2)cc1)c1ccncc1,11.4
2,Cc1ccc(CN2CCN(Cc3nc4ccccc4nc3C)CC2CCO)cc1 (stereo not drawn),-65.3
3,COc1ccc(CNC(=O)C(C)Sc2nc3ccccc3c(=O)n2CC2CCCO2)cc1 (stereo not drawn),-17.5
4,CCOCCCNC(=O)CN(Cc1ccc(Cl)cc1)S(C)(=O)=O,8.42
5,COc1ccc(CCNC(=O)C2CCCN(Cc3nc(-c4cccc(Cl)c4)oc3C)C2)cc1OC (stereo not drawn),-76.7
6,O=C(NC1CCCCCC1)c1ccc2nc3cc(Cl)ccc3c(=O)n2c1,4.2
7,COc1ccc(OCC(=O)N/N=C(\C)CC(=O)Nc2ccc(OC)cc2[N+](=O)[O-])cc1,-61.8
8,CN(C)CCN(C(=O)CN1C(=O)c2ccccc2C1=O)c1nc2cc3c(cc2s1)OCO3.Cl,7.04
9,CC(NCC(=O)NCCc1ccc(S(N)(=O)=O)cc1)c1ccc(F)cc1 (stereo not drawn),15.1
10,COc1cc(NC(=O)c2cc([N+](=O)[O-])ccc2NC(=O)CNC2CCCCC2C)cc(OC)c1 (stereo not drawn),17.4
11,COC(=O)C(C)NS(=O)(=O)c1ccc(NC(C)=O)cc1 (stereo not drawn),1.66
12,S=C(NCCc1ccccn1)Nc1ccccc1Cl,17
13,COc1ccc(N2CCN(CC(=O)Nc3ccc(SC(F)F)cc3)CC2)cc1,-35.8
14,CCc1cc(=O)oc2cc(C)cc(OC(C)C(=O)NCCCn3ccnc3)c12 (stereo not drawn),2.72
15,CCCCOC(=O)c1nc(Cl)c(Cl)c(N)c1Cl,12
16,CCC(=O)N1CCN(c2ccccc2NC(=O)c2ccc([N+](=O)[O-])o2)CC1,-60.5
17,CC(=O)c1c(C(C)=O)c(C)n(C(c2ccccc2)c2ccccc2)c1C,-4.36
18,CC(C)(C)NC(=O)CSCc1ccc(Br)cc1,1.24
19,CCOC(=O)C(C)(C)N(Cc1ccc(Cl)cc1)S(=O)(=O)c1ccc(Cl)c([N+](=O)[O-])c1,13.2
20,COc1ccc(NC(=O)CN2CCN(CC#N)CC2)cc1,-44.9
21,Cc1cc(C(=O)OCC(=O)N2C(C)CCCC2C)c(C)o1 (stereo not drawn),9.75
